# Experimental data: PubChem BioAssay AID431 (Sanford-Burnham Center for Chemical Genomics, 2006)
# Hit rate of the full screen: of about 63,000 compounds, about 1,100 (1.7%) were called active. Only a selection was taken, and actives are over-represented in it overall. Measured potencies and affinities stand elsewhere. A number with no mark means an inactive call.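 How the source made its calls: active means compounds whose percent cytotoxicity in the single-dose primary screen, scaled between solvent and toxic-drug controls, exceeds 50; inactive means the rest.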
# Assay: viability loss of HPDE-C7K cells – cell-based, fluorescence, HTS, primary screen (AID 431);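 further: 0% = DMSO solvent wells and 100% = doxorubicin-treated wells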
# Conditions: HPDE-C7K KRASV12 cells, Alamar Blue viability, 48 h; at 10 µM; active compounds read high
row,SMILES,cytotoxicity
1,Cc1oc2c(O)c(O)ccc2c(=O)c1-c1cnn(-c2ccccc2)c1,0.8%
2,Oc1ccc2ccccc2c1/C=N/n1cnnc1,18.6%
3,CCN1C(=O)c2cccc3c(S(=O)(=O)Nc4ccccc4OC)ccc1c23,15.9%
4,Cc1ccc(S(=O)(=O)Nc2cccc(-c3cn4ccsc4n3)c2)cc1,64% (active)
5,O=C1c2ccccc2S(=O)(=O)N1Cc1nc2ccccc2s1,3.2%
6,COc1ccc(C)cc1NC(=O)CN(c1ccccc1)S(C)(=O)=O,-2.4%
7,O=C(COc1ccc(Cl)cc1)NCc1nnc(SCC(=O)Nc2ccccc2)o1,-7.7%
8,CC(C)CC(=O)Nc1c2c(nn1-c1ccc(F)cc1)CSC2,-0.6%
9,O=C(/C=N\O)NCCCNCc1ccccc1,11%
10,CCOC(=O)c1cccc(NC(=O)CN(C)S(=O)(=O)c2cnc[nH]2)c1,-9.7%
11,Cc1cc(C)cc(NC(=O)Cn2ncn3c(cc4ccccc43)c2=O)c1,-13.3%
12,C=CCSC1=N/C(=C\c2cc(OC)c3c(c2)OCO3)C(=O)S1,16.5%
13,CCOC(=O)N1CCN(C(=O)c2ccc3c(c2)N(CC)CCS3)CC1,1%
14,N=c1n(CCN2CCCC2)c2ccccc2n1CC(O)c1ccco1 (stereo not drawn),-3.9%
15,COc1ccc(Cl)cc1NC(=O)c1cccnc1,-1.6%
16,CCOc1cccc(OCCOCCN2CCCC2)c1,-6.3%
17,Cc1ccc2c(CC(=O)NCc3ccco3)coc2c1C,73.2% (active)
18,CN(c1ccc(O)cc1)c1nc(-c2ccccc2)cs1,4.5%
19,Cc1nn(C)c(C)c1S(=O)(=O)NC1CCCC1,-13%
20,Cc1csc(=N)n1CC(=O)N1CCc2ccccc21,-5.1%
21,FC(F)(F)c1cc(-c2ccccc2)nc(N2CCCCC2)n1,-12.8%
22,Cc1c(NC(=O)CSc2nnnn2Cc2ccccc2)c(=O)n(-c2ccccc2)n1C,-13.5%
23,CC1CCCCC1NC(=O)CSc1nc2ccccc2c(=O)n1Cc1ccco1 (stereo not drawn),-6.9%
24,CCc1ccc(NC(=O)C2CC=CCC2C(=O)O)cc1 (stereo not drawn),-3.7%

row,SMILES,cytotoxicity
1,c1cc(CNc2ccc3c(c2)OCO3)ccn1,-0.7%
2,COc1ccc(C2C3=C(CCCC3=O)Nc3nc(C(F)(F)F)nn32)cc1OC (stereo not drawn),-12.5%
3,N=c1c(C(=O)NCc2ccccc2)cc2c(=O)n3ccccc3nc2n1Cc1ccco1,38.6%
4,N#Cc1nc(-c2ccc(F)cc2)oc1N1CCCC1,3.4%
5,COC(=O)c1ccc(C)c(NC(=O)CN(c2ccc3c(c2)OCO3)S(C)(=O)=O)c1,-3.2%
6,CC1CC(C)CN(Cc2nc(N)nc(Nc3ccc4ccccc4c3)n2)C1 (stereo not drawn),58.4% (active)
7,COc1cc(Cl)c(C)cc1NC(=O)CSc1nc2ccccc2o1,-5.2%
8,N=c1c(C(=O)NCc2ccc(F)cc2)cc2c(=O)n3ccccc3nc2n1Cc1ccco1,-3.9%
9,O=C(c1cccc(F)c1)N1CCN(c2cccc(Cl)c2)CC1,26.8%
10,C=CCN1C(=O)C2C(C(=O)NC)C3C=CC2(O3)C1C(=O)NCc1ccc(OC)cc1 (stereo not drawn),4.1%
11,CCOc1ccc2noc3c2c1C(=O)c1ccccc1-3,23.3%
12,Clc1ccc(NC2=NCCC2)cc1Cl,-1.4%
13,CCCCn1nc(NC(=O)c2cccs2)c2cc3cc(OC)ccc3nc21,23.2%
14,COCCCNC(=O)CS(=O)(=O)Cc1nc(-c2ccccc2C)oc1C,-5.9%
15,CC(Oc1ccc(Cl)cc1Cl)c1nc(-c2ccc(NC(=O)c3cccnc3)cc2)no1 (stereo not drawn),59.3% (active)
16,CCOC(=O)/C=C1\SCC(=O)N1Cc1nnc(-c2ccccc2Br)o1,-23.5%
17,CCOc1ccccc1Oc1ccc(C(F)(F)F)cn1,-8.8%
18,CCOC(=O)N1CCC(N2CCN(S(=O)(=O)CC)CC2)CC1,3.6%
19,O=C(CC1Nc2ccccc2NC1=O)Nc1ccccc1 (stereo not drawn),-3.2%
20,CCCCn1c(=O)cc(O)c2ccccc21,-12.7%
21,Cc1cc(NC(=O)CSc2nnc3c(C)cc4cc(C)c(C)cc4n23)no1,10.3%
22,O=C(CN1CCCC1)N1c2ccccc2Sc2ccccc21,-4.5%
23,O=S(=O)(c1ccc(N2CCOCC2)cc1)N1CCOCC1,-6.3%
24,Cc1onc(-c2ccccc2)c1C(=O)Nc1cc(C(F)(F)F)ccc1N1CCOCC1,60.3% (active)
